Measured values reported in PubChem BioAssay (NCI).
Values joined by “and” are separate entries in the source; they are usually repeats but may differ in a detail not shown here. Identical values can stand only once. This is part of a sample that, as a whole, favours compounds with a hit. Of some 79,000 tested, about 15% had one in any assay. Active and inactive are the calls of the source. Rule as the data show it: active = growth inhibition above about 70%; inactive = the rest.

How the values were obtained:
[1] = NCI Yeast Anticancer Drug Screen. Data for the rad52 strain (AID 147);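 also: 0% = growth of vehicle-treated control cultures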; settings: S. cerevisiae rad52 mutant growth inhibition, stronger effect = higher value
Procedure, shortened: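 Yeast strain carrying a DNA damage repair alteration was exposed to test compounds. Growth inhibition was measured relative to vehicle-treated controls.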

[2] = NCI Yeast Anticancer Drug Screen. Data for the wt1 strain (AID 149);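 also: 0% = growth of vehicle-treated wt1 cultures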; settings: S. cerevisiae wt1 strain (SPY 50644) growth inhibition, stronger effect = higher value
Procedure, shortened: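 Readout: yeast growth inhibition, normalised to vehicle controls, in the wt1 strain exposed to test compounds.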

[3] = NCI Yeast Anticancer Drug Screen. Data for the rad50EPP+ strain (AID 151);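 also: 0% = growth of vehicle-treated control cultures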; settings: S. cerevisiae rad50 mutant strain, stronger effect = higher value
Procedure, shortened: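 Yeast strain carrying rad50 alteration (rad50EPP+) exposed to compounds; growth inhibition measured relative to vehicle-treated controls.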

[4] = NCI Yeast Anticancer Drug Screen. Data for the rad50 strain (AID 155);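 also: 0% = growth of vehicle-only cultures of the same strain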; settings: S. cerevisiae rad50 strain growth inhibition, stronger effect = higher value
Procedure, shortened: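 Compounds were tested on a yeast strain with an engineered DNA damage repair alteration; the reported value is growth inhibition normalised to vehicle treatment.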

[5] = NCI Yeast Anticancer Drug Screen. Data for the mec2-1 strain (AID 157); settings: S. cerevisiae mec2-1 strain, stronger effect = higher value
Procedure, shortened: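 mec2-1 yeast strain, carrying an alteration in DNA damage repair or cell cycle control, was exposed to compounds; growth inhibition was measured relative to vehicle-treated controls.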

[6] = NCI Yeast Anticancer Drug Screen. Data for the rad14 strain (AID 159);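 also: 0% = growth of vehicle-treated control cultures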; settings: S. cerevisiae rad14 strain growth inhibition, stronger effect = higher value
Procedure, shortened: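 Compound-treated yeast with a defined DNA-repair lesion; growth inhibition normalised to vehicle-treated cultures.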

[7] = NCI Yeast Anticancer Drug Screen. Data for the sgs1 mgt1 strain (AID 161);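 also: 0% = growth of cultures given vehicle only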; settings: S. cerevisiae sgs1 mgt1 strain, stronger effect = higher value
Procedure, shortened: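 Growth of a repair-deficient yeast mutant was monitored after compound treatment and expressed as inhibition relative to vehicle-treated cultures.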

[8] = NCI Yeast Anticancer Drug Screen. Data for the cln2 rad14 strain (AID 165);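 also: 0% = growth equal to vehicle treated cultures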; settings: S. cerevisiae cln2 rad14 strain, stronger effect = higher value
Procedure, shortened: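 Yeast carrying cln2 and rad14 alterations (cell cycle control and DNA damage repair) were exposed to compounds. Growth inhibition was measured against vehicle-treated controls.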

[9] = NCI Yeast Anticancer Drug Screen. Data for the bub3 strain (AID 167); settings: S. cerevisiae bub3 mutant strain, stronger effect = higher value
Procedure, shortened: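 Growth of a checkpoint-deficient yeast mutant is measured after compound exposure. Values represent inhibition relative to vehicle.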

[10] = NCI Yeast Anticancer Drug Screen. Data for the wt2 strain (AID 169);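 also: 0% = growth of vehicle-treated yeast cultures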; settings: S. cerevisiae wt2 strain growth inhibition, stronger effect = higher value
Procedure, shortened: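 Yeast cells were exposed to test compounds, and growth inhibition was measured relative to vehicle-treated controls.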

[11] = NCI Yeast Anticancer Drug Screen. Data for the mlh1 strain (AID 171);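 also: 0% = growth of vehicle-treated control cultures of the same strain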; settings: S. cerevisiae mlh1 strain growth inhibition, stronger effect = higher value
Procedure, shortened: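 Yeast carrying a defined genetic alteration in DNA damage repair or cell cycle control were exposed to test compounds. Growth inhibition was measured relative to vehicle-treated controls.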

[12] = NCI Yeast Anticancer Drug Screen. Data for the sgs1 strain (AID 173);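 also: 0% = growth of vehicle-only control cultures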; settings: S. cerevisiae sgs1 mutant, stronger effect = higher value
Procedure, shortened: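 Yeast mutant strains carrying defined defects in DNA damage repair or cell cycle control were exposed to test compounds. Growth inhibition was scored against vehicle-treated controls.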

[13] = NCI Yeast Anticancer Drug Screen. Data for the mlh1 rad18 strain (AID 175); settings: S. cerevisiae mlh1 rad18 strain growth inhibition, stronger effect = higher value
Procedure, shortened: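 Growth inhibition of the yeast strain was measured after compound exposure and expressed relative to vehicle-treated controls. The strain carries defined defects in DNA damage repair.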

[14] = NCI Yeast Anticancer Drug Screen. Data for the rad18 strain (AID 177); settings: S. cerevisiae rad18 mutant growth inhibition, stronger effect = higher value
Procedure, shortened: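 Yeast carrying a defined DNA damage repair alteration were exposed to compounds. Growth inhibition was expressed relative to vehicle-treated controls.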

[15] = at 5.0 µM (retest, dose inferred, filed as 0.5)
[16] = at 50.0 µM (retest, dose inferred, filed as 5.0)

Measured: growth inhibition

O=Nn1c2ccccc2c2ccccc21
active: [3]; at 100.0 µM 79% | [4]; at 100.0 µM 83% | [6]; at 100.0 µM 92% | [9]; [16] 95% | [11]; at 100.0 µM 93% | [14]; at 100.0 µM 86%
inactive: [1]; at 1.2 µM -15% | [1]; at 3.7 µM -18% | [1]; at 11.0 µM -22% | [1]; at 33.0 µM 5% | [1]; at 100.0 µM 68% | [2]; at 1.2 µM 2% | [2]; at 3.7 µM 21% | [2]; at 11.0 µM 7% | [2]; at 33.0 µM 9% | [2]; at 100.0 µM 60% | [3]; at 1.2 µM 0% | [3]; at 3.7 µM 18% | [3]; at 11.0 µM 9% | [3]; at 33.0 µM 50% | [4]; at 1.2 µM 12% | [4]; at 3.7 µM -1% | [4]; [15] -13% | [4]; at 11.0 µM -3% | [4]; at 33.0 µM 23% | [4]; [16] 13% | [4]; at 50.0 µM 27.5% and 25.4% | [5]; at 1.2 µM -17% | [5]; at 3.7 µM 2% | [5]; [15] -1% | [5]; at 11.0 µM 1% | [5]; at 33.0 µM 21% | [5]; [16] 9% | [5]; at 50.0 µM 16.7% and 11.6% | [5]; at 100.0 µM 65% | [6]; at 1.2 µM 10% | [6]; at 3.7 µM 6% | [6]; at 11.0 µM 11% | [6]; at 33.0 µM 49% | [7]; [15] 2% | [7]; [16] -10% | [7]; at 50.0 µM 5.25% and 16.6% | [8]; [15] 5% | [8]; [16] 67% | [8]; at 50.0 µM 3.15% and 40.1% | [9]; at 1.2 µM -7% | [9]; at 3.7 µM -9% | [9]; [15] -28% | [9]; at 11.0 µM -14% | [9]; at 33.0 µM -3% | [9]; at 50.0 µM 1.5% and 66% | [9]; at 100.0 µM 59% | [10]; at 1.2 µM -46% | [10]; at 3.7 µM -34% | [10]; at 11.0 µM -28% | [10]; at 33.0 µM -15% | [10]; at 100.0 µM 62% | [11]; at 1.2 µM 27% | [11]; at 3.7 µM 27% | [11]; at 11.0 µM 19% | [11]; at 33.0 µM 56% | [12]; at 1.2 µM -3% | [12]; at 3.7 µM 5% | [12]; at 11.0 µM 10% | [12]; at 33.0 µM 7% | [12]; at 100.0 µM 66% | [13]; [15] -16% | [13]; [16] 16% | [13]; at 50.0 µM 21.5% and 15.5% | [14]; at 1.2 µM 9% | [14]; at 3.7 µM 7% | [14]; at 11.0 µM -9% | [14]; at 33.0 µM 24%
